From PubChem BioAssay
Activity calls are given as the source filed them. Unless noted, how the calls were made is not given here.

Key:
[1] = system: Wnt5a (protein binding on small-molecule microarray); assay: small molecules binding Wnt5a protein – biophysical, small-molecule microarray, 635/667 nm fluorescence, primary screen (AID 1142); details: 635 nm fluorescence, higher = more signal;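 further: fluorescence read at 667 nm with signal to noise per printed feature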
[2] = ATP-based viability of Huh7 replicon cells – cell-based, CellTiter-Glo luminescence, basal, 48 h, cytotoxicity control for HCV replication inhibitor project, primary screen (AID 1143); details: higher = more signal, called active from +8 up or from −8 down;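 further: Huh7 hepatoma cells carrying a hepatitis C replication reporter with no stimulus; test concentration not given here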
[3] = Pseudomonas biofilm growth suppression – PAO1 strain, BacTiter-Glo luminescence, LB-PBS, primary screen (AID 1144); details: P. aeruginosa PAO1 biofilm, 12 h, higher = more signal
[4] = basal CRE-LacZ reporter activity in PC12 – cell-based, unstimulated, primary screen (AID 1145); details: no forskolin, luminescence, 4.5 h, higher = more signal, called active from +8 up or from −8 down
[5] = forskolin-driven CRE-LacZ activity in PC12 – cell-based, CRE-LacZ reporter, forskolin-stimulated, primary screen (AID 1146); details: luminescence, 4.5 h, higher = more signal, called active from +8 up or from −8 down;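 further: PC12 cells with 6xCRE LacZ reporter stimulated by forskolin 10 µM; beta-galactosidase reporter signal reflecting CREB driven transcription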
[6] = target: Streptavidin (Streptomyces avidinii) (UniProt P22629); assay: compounds binding control protein streptavidin – biophysical, small-molecule microarray, 635/667 nm fluorescence, artefact control for SMM compound annotation, primary screen (AID 1147); details: higher = more signal;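 further: signal reflects streptavidin binding to arrayed compounds as a control protein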
[7] = probe aInhba binding on compound microarray – biochemical, small-molecule microarray, 635/667 nm fluorescence, primary screen (AID 1148); details: higher = more signal;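 further: score merges 667nm spot fluorescence with signal-to-noise for antibody binding to printed compounds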
[8] = target: Torsin-1A (Homo sapiens) (UniProt O14656); assay: TOR1A wild-type binding on microarray – cell lysate, small-molecule microarray, lysate, 635/667 nm, primary screen (AID 1149); details: COS7 hTOR1A-WT lysate, 635 nm fluorescence, higher = more signal
[9] = target: Torsin-1A (Homo sapiens) (UniProt O14656); assay: torsin A mutant lysate binding on microarrays – cell lysate, small-molecule microarray, COS7 lysate, 635/667 nm fluorescence, primary screen (AID 1150); details: COS7 hTOR1A mutant lysate, 635 nm fluorescence, higher = more signal;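 further: score pools 667 nm emission and signal to noise measuring lysate protein binding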
[10] = system: Sonic hedgehog protein (Shh); assay: Sonic hedgehog microarray binding compounds – biochemical, small-molecule microarray, 635/667 nm fluorescence, primary screen (AID 1151); details: 635 nm fluorescence, higher = more signal;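 further: Shh protein binding to compounds spotted on small-molecule microarray slides; score combines spot fluorescence intensity with signal-to-noise across triplicate slides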
[11] = optical density shifts of acrAB sulA E. coli – strain DRC41, OD650, 48 h, E. coli filamentation inducer project, primary screen (AID 1152); details: higher = more signal, called active from +8 up or from −8 down;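 further: E. coli MC1000 strain DRC41 lacking acrAB efflux pump and sulA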
[12] = probe aLefty1 binding on compound microarray – biochemical, small-molecule microarray, 635/667 nm fluorescence, primary screen (AID 1153); details: higher = more signal;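 further: score merges spot fluorescence with signal-to-noise ratio from the scanned slide images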
[13] = plasmodial surface anion channel blockers, osmotic lysis – cell-based, P. falciparum Indochina, OD700, 1 h, primary screen (AID 1154); details: P. falciparum Indochina infected RBC osmotic lysis, higher = more signal, called active from +8 up or from −8 down
[14] = plasmodial surface anion channel blockers, osmotic lysis – cell-based, P. falciparum Indochina, OD700, 2 h, primary screen (AID 1155);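 further: lysis reports solute entry through the parasite surface anion channel PSAC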; details: P. falciparum Indochina infected erythrocytes, higher = more signal, called active from +8 up or from −8 down
[15] = changes in parasitized red cell lysis, either direction – P. falciparum Indochina, OD700, 3 h, PSAC antagonist project, primary screen (AID 1156); details: P. falciparum-infected erythrocytes, osmotic lysis, higher = more signal, called active from +8 up or from −8 down
[16] = plasmodial surface anion channel blockers, osmotic lysis – cell-based, P. falciparum Indochina, OD700, 18 h, primary screen (AID 1157); details: P. falciparum Indochina infected erythrocytes, osmotic lysis OD700, 18 h; higher = more signal, called active from +8 up or from −8 down
[17] = S6 kinase pathway phospho-S6 level changes – cell-based, A549, cytoblot, luminescence, serum-stimulated, primary screen (AID 1158); details: 5 h, higher = more signal;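 further: serum-stimulated A549 lung adenocarcinoma cells; signal is phosphorylated S6 detected by cytoblot immunostaining with HRP secondary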
[18] = target: NADPH oxidase 2 (Homo sapiens) (UniProt P04839); assay: compounds shifting NOX2 Amplex Red fluorescence – cell-based, HEK293-NOX2, PMA-stimulated, NOX inhibitor project, primary screen (AID 1159); details: 45 min, higher = more signal, called active from +8 up or from −8 down; further: test concentration not given here
[19] = target: NADPH oxidase 4 (Homo sapiens) (UniProt Q9NPH5); assay: compounds shifting NOX4 Amplex Red fluorescence – cell-based, HEK293-NOX4, tetracycline-induced, NOX inhibitor project, primary screen (AID 1160); details: HEK293-NOX4, Amplex Red H2O2 fluorescence, 45 min; higher = more signal, called active from +8 up or from −8 down
[20] = target: NADPH oxidase 5 (Homo sapiens) (UniProt Q96PH1); assay: compounds shifting NOX5 Amplex Red fluorescence – cell-based, HEK293-NOX5, NOX inhibitor project, primary screen (AID 1161); details: HEK293-NOX5, ionomycin, 45 min, higher = more signal
NADPH oxidase 5 (Homo sapiens), sequence (Q96PH1 whole entry, looked up): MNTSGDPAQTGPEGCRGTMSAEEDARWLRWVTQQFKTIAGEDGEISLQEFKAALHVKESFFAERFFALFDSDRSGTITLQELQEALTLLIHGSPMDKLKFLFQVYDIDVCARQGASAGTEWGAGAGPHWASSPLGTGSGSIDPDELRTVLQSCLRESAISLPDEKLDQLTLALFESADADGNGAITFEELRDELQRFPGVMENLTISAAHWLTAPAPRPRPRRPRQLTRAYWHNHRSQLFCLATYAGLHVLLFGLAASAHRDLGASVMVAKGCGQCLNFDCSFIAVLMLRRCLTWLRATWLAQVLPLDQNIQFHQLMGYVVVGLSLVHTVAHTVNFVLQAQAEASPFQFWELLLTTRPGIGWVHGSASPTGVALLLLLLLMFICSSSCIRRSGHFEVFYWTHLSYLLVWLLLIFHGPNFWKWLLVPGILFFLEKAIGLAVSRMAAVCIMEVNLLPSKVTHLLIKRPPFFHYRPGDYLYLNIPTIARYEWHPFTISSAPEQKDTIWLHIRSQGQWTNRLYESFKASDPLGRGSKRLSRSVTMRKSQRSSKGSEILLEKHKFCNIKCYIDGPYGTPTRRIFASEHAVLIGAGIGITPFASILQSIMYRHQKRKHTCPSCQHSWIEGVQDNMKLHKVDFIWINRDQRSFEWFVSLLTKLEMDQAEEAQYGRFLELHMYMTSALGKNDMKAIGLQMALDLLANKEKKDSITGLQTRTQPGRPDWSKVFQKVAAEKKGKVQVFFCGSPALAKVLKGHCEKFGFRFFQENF

NADPH oxidase 4 (Homo sapiens), sequence (Q9NPH5 whole entry, looked up): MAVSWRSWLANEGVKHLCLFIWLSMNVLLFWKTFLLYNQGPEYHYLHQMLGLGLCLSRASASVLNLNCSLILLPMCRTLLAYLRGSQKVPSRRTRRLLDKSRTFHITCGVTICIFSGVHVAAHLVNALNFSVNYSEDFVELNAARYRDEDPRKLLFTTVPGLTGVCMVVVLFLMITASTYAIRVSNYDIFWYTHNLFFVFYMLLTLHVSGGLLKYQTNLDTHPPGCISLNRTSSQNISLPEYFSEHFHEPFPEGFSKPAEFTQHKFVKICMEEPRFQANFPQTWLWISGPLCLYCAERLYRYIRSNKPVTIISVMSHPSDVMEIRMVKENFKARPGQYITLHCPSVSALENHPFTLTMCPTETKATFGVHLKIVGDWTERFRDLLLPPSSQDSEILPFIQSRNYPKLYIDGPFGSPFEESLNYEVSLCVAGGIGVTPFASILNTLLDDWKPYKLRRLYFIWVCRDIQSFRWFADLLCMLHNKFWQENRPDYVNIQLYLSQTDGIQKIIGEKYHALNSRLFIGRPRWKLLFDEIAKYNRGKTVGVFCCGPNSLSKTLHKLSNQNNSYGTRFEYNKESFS
Streptavidin (Streptomyces avidinii), sequence (P22629 whole entry, looked up): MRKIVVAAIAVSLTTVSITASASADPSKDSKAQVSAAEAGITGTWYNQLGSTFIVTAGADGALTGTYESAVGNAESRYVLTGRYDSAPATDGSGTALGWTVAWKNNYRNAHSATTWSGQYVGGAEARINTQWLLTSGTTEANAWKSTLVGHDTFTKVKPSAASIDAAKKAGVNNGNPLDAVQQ
Torsin-1A (Homo sapiens), sequence (O14656 whole entry, looked up): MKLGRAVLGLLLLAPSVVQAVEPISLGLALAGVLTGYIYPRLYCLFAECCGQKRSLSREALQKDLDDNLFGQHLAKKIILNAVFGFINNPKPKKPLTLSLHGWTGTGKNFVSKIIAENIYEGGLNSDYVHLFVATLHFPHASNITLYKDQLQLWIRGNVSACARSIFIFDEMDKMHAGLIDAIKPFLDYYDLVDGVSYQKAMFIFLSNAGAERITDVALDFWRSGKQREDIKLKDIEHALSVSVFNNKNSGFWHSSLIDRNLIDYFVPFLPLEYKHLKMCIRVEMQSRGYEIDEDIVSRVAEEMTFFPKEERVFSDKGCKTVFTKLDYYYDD
NADPH oxidase 2 (Homo sapiens), sequence (P04839 whole entry, looked up): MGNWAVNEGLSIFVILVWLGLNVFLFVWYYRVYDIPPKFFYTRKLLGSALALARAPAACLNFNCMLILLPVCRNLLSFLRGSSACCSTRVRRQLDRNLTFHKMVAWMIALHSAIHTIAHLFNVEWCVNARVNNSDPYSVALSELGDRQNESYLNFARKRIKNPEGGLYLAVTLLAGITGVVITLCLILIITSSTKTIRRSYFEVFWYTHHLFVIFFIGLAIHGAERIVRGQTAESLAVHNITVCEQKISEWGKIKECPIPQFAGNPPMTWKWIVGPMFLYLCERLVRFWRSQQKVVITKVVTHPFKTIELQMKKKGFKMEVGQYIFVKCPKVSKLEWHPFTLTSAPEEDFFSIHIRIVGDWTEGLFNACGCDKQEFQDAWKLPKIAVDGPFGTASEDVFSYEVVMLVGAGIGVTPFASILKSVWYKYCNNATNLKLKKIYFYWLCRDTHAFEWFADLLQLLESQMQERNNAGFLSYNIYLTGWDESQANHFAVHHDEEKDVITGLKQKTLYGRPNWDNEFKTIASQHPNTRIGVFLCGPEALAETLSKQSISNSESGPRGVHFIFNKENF

SMILES | composite z-score [1] | z-score [2] | z-score [3] | z-score [4] | z-score [5] | composite z-score [6] | composite z-score [7] | composite z-score [8] | composite z-score [9] | composite z-score [10] | z-score [11] | composite z-score [12] | z-score [13] | z-score [14] | z-score [15] | z-score [16] | z-score [17] | z-score [18] | z-score [19] | z-score [20]
CC(C)(C)N1CC=CC23O[C@@H]4C=CCCOC(=O)C4[C@H]2C(=O)N(CCCCCCO)[C@@H]3C1=O (stereo not given in full) | -0.515 | 0.451 (inactive) | 0.595 (inactive) | -0.0899 (inactive) | -0.254 (inactive) | -0.703 | -0.0933 | -1.15 | -1.29 | 0.833 | 0.0094 (inactive) | 0.365 | 0.683 (inactive) | 0.181 (inactive) | 0.639 (inactive) | 0.233 (inactive) | 1.78 | 0.882 (inactive) | -0.0325 (inactive) | 2.08
CCCNC(=O)[C@@]1(Sc2ccc(C)cc2)CC(=O)N(Cc2ccccc2Cl)[C@@H]1c1ccc(CO)cc1I | -0.618 | -1.23 (inactive) | 0.0611 (inactive) | 0.479 (inactive) | 1.44 (inactive) | -0.255 | 0.216 | -1.61 | -1.42 | -0.537 | 0.244 (inactive) | 1.08 | 5.36 (inactive) | 0.773 (inactive) | 0.206 (inactive) | 0.303 (inactive) | 0.009 | 1.24 (inactive) | -1.41 (inactive) | 1.87
C[C@@H]1ON(c2ccc(I)cc2)[C@H](c2cccc(NC(=O)OCC3c4ccccc4-c4ccccc43)c2)[C@H]1C(=O)N1C(=O)OC[C@H]1Cc1ccccc1 | 0.0217 | -0.659 (inactive) | -0.215 (inactive) | 2.13 (inactive) | -0.0677 (inactive) | 0.226 | -0.0893 | 0.579 | -0.0059 | 0.851 | 1.26 (inactive) | 0.185 | -0.261 (inactive) | 0.755 (inactive) | 0.0181 (inactive) | 0.0584 (inactive) | -0.447 | -0.143 (inactive) | -2.58 (inactive) | -2.6
CN(C)CCCC[C@@H]1NC(=O)[C@@H]2C[C@H](C(=O)NCCCCCN)[C@H](c3cccc(OCCO)c3)N2C1=O | 0.132 | -0.716 (inactive) | -0.241 (inactive) | -0.118 (inactive) | -0.469 (inactive) | 0.909 | -0.101 | 0.433 | 0.0162 | 1.58 | 2.96 (inactive) | 0.25 | 1.11 (inactive) | -0.469 (inactive) | -1.52 (inactive) | -2.07 (inactive) | 2.77 | 0.635 (inactive) | 0.585 (inactive) | 1.57
COC(=O)[C@@]1(Cc2ccc(F)cc2)[C@H]2c3cc(C(=O)N4CCCC4)n(CCc4ccccn4)c3C[C@H]2CN1C(=O)c1ccccc1 | -0.0942 | -0.619 (inactive) | -0.237 (inactive) | 2.87 (inactive) | 0.245 (inactive) | 0.478 | 0.0889 | -0.226 | 0.783 | 0.208 | -1.04 (inactive) | 0.413 | 1.8 (inactive) | 0.408 (inactive) | 0.394 (inactive) | 0.446 (inactive) | -0.697 | 0.557 (inactive) | -0.279 (inactive) | -0.188
C=CCOC(=O)[C@@H]1[C@H]2C(=O)O[C@H](c3ccccc3)[C@H](c3ccccc3)N2[C@H](c2ccc(OCCOC(=O)[C@H]3C[C@H]4C(=O)NCC(=O)N4[C@H]3c3cccc(OCCO)c3)cc2)[C@@]12C(=O)Nc1ccc(I)cc12 | 0.569 | -0.357 (inactive) | -0.71 (inactive) | -0.264 (inactive) | -0.0891 (inactive) | 0.808 | 0.0228 | 0.724 | 0.702 | 1.88 | -0.27 (inactive) | 0.248 | 1.5 (inactive) | 1.56 (inactive) | 1.06 (inactive) | 1.26 (inactive) | 0.117 | 1.54 (inactive) | 0.436 (inactive) | 1.55
C=CCC(OC(C)=O)[C@@H]1[C@@H](N(Cc2cccc3ccccc23)C(=O)c2ccc(-c3ccccc3)cc2)c2cc(OCCCO)ccc2N1C(=O)Cc1ccc2ccccc2c1 (stereo not given in full) | -0.0281 | -0.182 (inactive) | 0.0777 (inactive) | -0.141 (inactive) | 0.0677 (inactive) | 0.911 | 0.0108 | -0.175 | -0.337 | 0.068 | -0.662 (inactive) | -0.0164 | 0.36 (inactive) | 0.35 (inactive) | -0.428 (inactive) | 0.309 (inactive) | -0.242 | -1.49 (inactive) | 1.15 (inactive) | 0.311
CCOC(=O)C[C@H]1[C@H](OC(=O)c2cc3ccccc3oc2=O)[C@@H](NC(=O)CC(C)C)c2cc(OCCCO)ccc2N1C(=O)Cc1ccc(OC)cc1 | 0.221 | -0.387 (inactive) | 1.19 (inactive) | 1.02 (inactive) | -0.505 (inactive) | 0.0665 | -0.128 | -0.0652 | 0.304 | 0.97 | -0.752 (inactive) | -0.193 | 5.95 (inactive) | 0.711 (inactive) | 0.863 (inactive) | 0.5 (inactive) | -0.0561 | 0.166 (inactive) | 0.381 (inactive) | 1.38
O=C(NC1CC1)[C@@H]1c2ccccc2C(=O)N(CC23CC4CC(CC(C4)C2)C3)[C@H]1c1ccc(CO)cc1 | 0.659 | -1.29 (inactive) | -0.88 (inactive) | 0.0026 (inactive) | -0.049 (inactive) | 0.189 | 0.0697 | 0.197 | 0.833 | 1.88 | 0.268 (inactive) | 0.284 | 1.56 (inactive) | 0.464 (inactive) | 1.48 (inactive) | 0.181 (inactive) | 0.268 | 0.507 (inactive) | 0.157 (inactive) | 0.412
